High-throughput results deposited in PubChem by National Center for Advancing Translational Sciences (NCATS).
TDP1 block: blocks human tyrosyl-DNA phosphodiesterase 1. Q9NUW8. recombinant TDP1, AlphaScreen DNA substrate cleavage. Potency, µM (doses to about 130 µM), without a hit: at the top dose activity change, negative = inhibition, hits mostly inhibitors. actives 0.28% (n = 350,000); further: nearly all actives have a fitted effect of over 40% in size
Target sequence (Q9NUW8 whole entry, looked up): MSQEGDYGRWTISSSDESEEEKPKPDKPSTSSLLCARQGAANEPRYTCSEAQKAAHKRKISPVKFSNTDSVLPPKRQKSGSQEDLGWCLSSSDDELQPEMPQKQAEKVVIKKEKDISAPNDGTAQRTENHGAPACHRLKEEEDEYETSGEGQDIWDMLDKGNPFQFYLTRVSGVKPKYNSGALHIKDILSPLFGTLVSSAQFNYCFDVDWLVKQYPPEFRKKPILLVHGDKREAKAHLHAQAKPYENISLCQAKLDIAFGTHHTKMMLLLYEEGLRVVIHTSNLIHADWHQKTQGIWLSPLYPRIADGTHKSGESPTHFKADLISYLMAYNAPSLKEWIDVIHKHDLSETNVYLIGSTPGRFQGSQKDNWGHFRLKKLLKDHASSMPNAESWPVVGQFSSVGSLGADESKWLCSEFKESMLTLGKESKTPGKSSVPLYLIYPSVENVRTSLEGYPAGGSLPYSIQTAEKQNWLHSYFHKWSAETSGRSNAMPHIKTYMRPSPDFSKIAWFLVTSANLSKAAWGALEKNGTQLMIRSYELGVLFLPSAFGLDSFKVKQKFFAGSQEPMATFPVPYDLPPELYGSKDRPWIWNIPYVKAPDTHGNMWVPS
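Steps: enzyme plus compound, 15 min RT; add biotin/phosphotyrosine-FITC oligonucleotide (15 nM final), react 5 min; add donor/acceptor beads (10 ug/ml final), 10 min; read AlphaScreen. Tdp1 at 1 nM final.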
RORgamma inh: ROR gamma (mouse) transcription inhibition; P51450; Drosophila S2 Gal4-RORgamma UAS-luciferase reporter, 20 h; Potency, µM (titrated, usually from 53.6 µM), without a hit: at the highest dose activity change, negative = inhibition, hits mostly inhibitors; actives 5.4% (n = 310,000); further: nearly all actives have a fitted effect of over 60% in size
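In this cell-based reporter format, copper sulfate (700 uM final) drives Gal4–ROR gamma fusion expression from a metallothionein promoter in Drosophila Schneider cells; compounds preincubated 1 hr, reporter read after 20 hr at ambient temperature.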
DT40 TDP1 no CPT: qHTS for Inhibitors of human tyrosyl-DNA phosphodiesterase 1 (TDP1): qHTS in cells in absence of CPT. actives 15% (n = 420,000). Potency, µM (doses to about 46.2 µM), inactives show at the highest dose activity change, negative = growth inhibition, usual class: inhibitors. DT40 Tdp1-/- hTDP1 cells, no CPT, ATP luminescence, 48 h; further: nearly all actives have a fitted effect of over 55% in size
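Stably hTDP1-transfected Tdp1-null chicken DT40 cells were treated with library compounds minus camptothecin and grown for at least 48 hr at 37 °C, after which cellular ATP was quantified by luminescence.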
VP16 counter: counter-screen for ROR gamma inhibitors: Gal4-VP16 reporter; Drosophila S2 Gal4-VP16 UAS-luciferase, luminescence, 20 h; Potency, µM (series often up to 53.6 µM), inactives show top-dose activity, negative = inhibition, hits mostly inhibitors; actives 3.5% (n = 310,000); AID 2546;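 further: Gal4-VP16 expression switched on by copper sulfate through the metallothionein promoter; nearly all actives have a fitted effect of over 50% in size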
DT40 TDP1 CPT: growth inhibition of DT40 Tdp1-/-;hTDP1 cells with camptothecin (screen for TDP1 inhibitors); AID 686979; chicken DT40 Tdp1-/-;hTDP1 cells + 20 nM CPT, ATP luminescence, 48 h; actives 12% (n = 420,000); Potency, µM (highest dose often 46.2 µM), for inactives: at the highest dose activity change, negative = growth inhibition, usual class: inhibitors; further: nearly all actives have a fitted effect of over 55% in size
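Chicken DT40 Tdp1-/- cells complemented with human TDP1, 400 cells/well, exposed to compounds plus 20 nM camptothecin for at least 48 h at 37 C; viability read as ATP content by CellTiter-Glo luminescence.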
Starred values were filed as active, the others as inactive; ? = inconclusive; . = no result shown; ! = a repeat was not active; [ ] = remark or other dose. Most compounds without a hit are left out; they make up all but 19% or so of the library. The call rests on the fitted dose curve; in most records, active means well fitted curve in the direction sought with a large enough effect; inconclusive means small, poorly fitted or top-dose-only effect, or another doubt; inactive means no such curve, though single readings can be large; an effect the other way counts as inactive or inconclusive. On the % scale 0 is the no-effect control and ±100 the full control effect; potency means the concentration at half of the fitted maximal effect.

SMILES | TDP1 block | RORgamma inh | DT40 TDP1 no CPT | VP16 counter | DT40 TDP1 CPT
Cc1ccc(C2NC(=O)c3sc(=S)n(-c4ccccc4)c3N2)cc1 (centres undefined) | 5% | -35% | -30% | 0% | 23µM*
COc1ccccc1Oc1nc(-c2ccccc2)cc(C)c1S(C)(=O)=O | 1% | ? | 18µM* | -1% | ?
COc1ccc(S(=O)(=O)NCc2ccccn2)cc1NC(=O)c1ccccc1F | 6% | -28% | 2.6µM* | -15% | 2.3µM*
O=C(/C=C1\NC2(CCCC2)Cc2ccccc21)C(=O)N/N=C/c1ccc(O)c(O)c1 | -3% | -4% | 4.6µM* | 0% | 5.8µM*
CCOC(=O)/C=C1\CC(C(=O)OCC)Oc2c(OC)cccc21 (centres undefined) | 0%[56.1 µM] | 45% | 23µM*! | 0% | ?
COc1ccccc1N1CCc2c(C)nc3c(OC)cccc3c21 | 4% | -11% | 4.1µM* | -4% | 5.8µM*
Cc1cccc(-n2ncc3c2CCCC3NC(=O)c2cccs2)c1C (centres undefined) | . | . | 18µM* | . | ?
CCCCNS(=O)(=O)c1ccc(NC(=O)Cc2ccc(OC)cc2)cc1 | -3% | 38% | 7.3µM* | -8% | 13µM*
COc1ccc(CNC(=S)NC2CCCC2)cc1 | 7% | 8.9µM* | ? | 7.9µM* | ?
Cc1nc(N)c(Cc2ccc(Cl)cc2Cl)c(N)n1 | 3% | 26% | 8.2µM* | ? | 12µM*
Oc1ccc2ccccc2c1/C=N/Nc1nnc(-c2ncc[nH]2)c2ccccc12 | 13% | 0.25µM* | 5.2µM* | 0.25µM* | 5.2µM*
O=C1N(Cc2cccc(Cl)c2)C[C@@H]2C[C@@H](c3c[nH]c4ccccc34)N3CCC[C@@]123 | . | ? | 15µM* | -5% | ?
c1cncc(CNc2ncnc3ccc(-c4ccc5c(c4)OCO5)cc23)c1 | 3% | . | . | . | .
COc1cccc(NC(=S)NC2CC3CCCC(C2)N3CC(C)C)c1 (centres undefined) | -5% | 10µM* | 16µM* | 7% | ?
Cc1ccc2nsnc2c1NC(=O)c1ccc([N+](=O)[O-])cc1 | 0% | 7.9µM* | ? | ? | -25%
CC1CN(C(=O)c2ccc(S(=O)(=O)Nc3cccc(C(F)(F)F)c3)cc2)CC(C)O1 (centres undefined) | 1% | . | ? | . | -28%
S=C(NCCC(c1ccccc1)c1ccccc1)Nc1ccc(Cl)cc1 | 6% | 7.9µM* | ? | ? | ?
CCOc1ncccc1C(=O)Nc1ccc(OC)c(S(=O)(=O)N2CCCCC2)c1 | 1% | 6% | ? | -9% | ?
Cc1ccc(C(=O)c2ccccc2C(=O)OCC(=O)Nc2cccc([N+](=O)[O-])c2)cc1 | 6% | ? | ? | ? | 18µM*
CCCCNC(=O)CCCn1c(=O)c2ccccc2n(Cc2c(C)cc(C)cc2C)c1=O | 2% | . | -4% | . | 1%
COc1ccc(C(=O)C(C)OC(=O)CNC(=O)C2CCCCC2)cc1 (centres undefined) | 0% | . | ? | . | 9%
COc1ccc(NCCC(O)c2ccc(Cl)cc2)cc1 (centres undefined) | . | 10% | -9% | 7% | 9%
c1ccc(N2CCN(c3nccn4ccnc34)CC2)nc1 | . | . | -25% | . | ?
CC(C)CN1CC(=O)N2C(c3ccccc3)c3[nH]c4ccccc4c3C[C@H]2C1=O (some centres undefined) | . | 5% | -16% | -9% | -43%
O=C(O)c1ccccc1-c1ccccc1C(=O)Nc1ccc2c(c1)oc(=O)c1ccccc12 | . | . | 13µM* | . | ?
SMILES | TDP1 block | RORgamma inh | DT40 TDP1 no CPT | VP16 counter | DT40 TDP1 CPT
COc1ccc(-c2nnc(SCC(=O)NC3CCCC3)nc2-c2ccc(OC)c(OC)c2)cc1OC | -1% | . | 21µM* | . | 18µM*
Cc1nn2cc(-c3cccc(Cl)c3)cnc2c1Cl | 0% | 15% | 15µM* | -5% | 16µM*
CN(Cc1cn(C)nc1-c1cccc(Cl)c1)CC1CCCCO1 (centres undefined) | -5% | -10% | 7% | -6% | 8%
N#Cc1cccc(C(=O)Nc2cc(S(=O)(=O)N3CCOCC3)ccc2N2CCCC2)c1 | 1% | . | -6% | . | 18%
COc1cccc(-c2nn(C)c3sc(C(=O)NCCc4ccc(Cl)cc4)cc23)c1 | 0% | . | ? | . | ?
CCCC(=O)NC(=S)Nc1ccc(S(=O)(=O)N2CCc3ccccc32)cc1 | . | . | 21µM* | . | ?
CN(C)C(=O)CSc1nc(SCC(=O)N(C)C)n(-c2ccccc2)n1 | 5% | -13% | -7% | 1%[0.365 µM] | -22%
COc1cc(OC)c(OC)cc1CN1CCCC(C(=O)c2sccc2C)C1 (centres undefined) | 8% | 7% | ? | 1% | ?
CC1=NN(C(N)=S)C(=O)C1N=Nc1ccc([N+](=O)[O-])cc1 (centres undefined) | . | 0.16µM* | ? | 1.3µM* | 0%
Cc1noc(C)c1C(=O)Nc1nc(-c2ccc(F)cc2)cs1 | 2% | . | -16% | . | -13%
CCN(CC)c1nc(C#N)cc(-c2ccc(OC)cc2)n1 | ? | 10%[10 µM] | 10µM* | -6% | 8.2µM*
Cc1ccc(N2CC(C(=O)OCC(=O)c3ccc(C)c([N+](=O)[O-])c3)CC2=O)cc1 (centres undefined) | -9%[0.505 µM] | . | -17% | . | 0%
Cc1ccc(S(=O)(=O)N(C)C[C@H]2Oc3ccc(NC(=O)C4CCCCC4)cc3C(=O)N([C@H](C)CO)C[C@H]2C)cc1 | 1% | . | 21µM* | . | 26µM*
CC(=O)c1cccc(NC(=O)c2ccccc2N(Cc2ccccc2)S(C)(=O)=O)c1 | 2% | 12% | -18% | 6% | -8%
COc1ccc(Cl)cc1S(=O)(=O)N1CCC(C(=O)NCCC2=CCCCC2)CC1 | 2% | 26% | ? | -1% | 23µM*
COc1ccc(-c2noc(CSc3nnc(-c4ccncc4)n3-c3ccc(OC)cc3)n2)cc1 | 10% | . | ? | . | 23µM*
O=C1COc2ccc(C(=O)COC(=O)CNS(=O)(=O)c3cccc(F)c3)cc2N1 | -1% | . | 8% | . | -2%
O=C(CN1CCOCC1)N/N=C/C(Br)=C\c1ccccc1 | 2% | -21% | 10µM* | ? | 12µM*
COc1ccccc1NS(=O)(=O)c1cc(NC(=O)c2cccs2)ccc1N1CCCC1 | 0% | -4% | 9.2µM* | -10% | 5.8µM*
COc1ccc(CNCCC(c2ccc(OC(C)C)cc2)C(C)C)cc1OC (centres undefined) | 2% | -28% | 16µM* | -25% | ?
